In ChEMBL document CHEMBL1961873, “Compounds: GSK PKIS; Assays: Nanosyn kinase panel” (2012) one finds inhibition data, which are given here for 3 compounds.

Assay [1] addresses T1, Serine/threonine-protein kinase D2 (Homo sapiens) (UniProt Q9BZL6).
T1 sequence (whole entry): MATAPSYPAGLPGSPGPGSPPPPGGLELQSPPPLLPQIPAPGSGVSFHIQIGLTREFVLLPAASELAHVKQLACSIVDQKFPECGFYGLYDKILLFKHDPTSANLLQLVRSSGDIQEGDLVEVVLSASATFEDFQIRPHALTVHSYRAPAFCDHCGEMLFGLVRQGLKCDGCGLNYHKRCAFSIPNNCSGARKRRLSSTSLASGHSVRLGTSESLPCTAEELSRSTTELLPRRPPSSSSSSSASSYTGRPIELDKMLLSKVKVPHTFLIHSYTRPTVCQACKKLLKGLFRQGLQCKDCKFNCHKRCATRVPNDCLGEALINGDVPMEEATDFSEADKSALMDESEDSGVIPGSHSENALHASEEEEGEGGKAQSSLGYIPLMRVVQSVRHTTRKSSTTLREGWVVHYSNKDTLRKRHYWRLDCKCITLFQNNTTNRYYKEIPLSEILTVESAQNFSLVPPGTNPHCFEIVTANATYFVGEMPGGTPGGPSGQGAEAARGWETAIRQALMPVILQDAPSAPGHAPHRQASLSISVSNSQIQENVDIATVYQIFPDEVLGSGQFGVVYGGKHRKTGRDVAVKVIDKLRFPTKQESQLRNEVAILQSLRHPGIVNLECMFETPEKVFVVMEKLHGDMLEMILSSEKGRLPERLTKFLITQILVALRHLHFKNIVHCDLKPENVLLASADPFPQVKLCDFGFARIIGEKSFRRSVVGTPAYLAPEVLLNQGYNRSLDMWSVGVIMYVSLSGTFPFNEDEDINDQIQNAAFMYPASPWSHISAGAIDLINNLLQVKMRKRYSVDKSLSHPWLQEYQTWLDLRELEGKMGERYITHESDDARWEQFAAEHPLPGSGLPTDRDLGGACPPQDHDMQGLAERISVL
Conditions: at 1 µM.

In assay [2] the target is T2, Serine/threonine-protein kinase D3 (Homo sapiens) (UniProt O94806).
T2 sequence (whole entry): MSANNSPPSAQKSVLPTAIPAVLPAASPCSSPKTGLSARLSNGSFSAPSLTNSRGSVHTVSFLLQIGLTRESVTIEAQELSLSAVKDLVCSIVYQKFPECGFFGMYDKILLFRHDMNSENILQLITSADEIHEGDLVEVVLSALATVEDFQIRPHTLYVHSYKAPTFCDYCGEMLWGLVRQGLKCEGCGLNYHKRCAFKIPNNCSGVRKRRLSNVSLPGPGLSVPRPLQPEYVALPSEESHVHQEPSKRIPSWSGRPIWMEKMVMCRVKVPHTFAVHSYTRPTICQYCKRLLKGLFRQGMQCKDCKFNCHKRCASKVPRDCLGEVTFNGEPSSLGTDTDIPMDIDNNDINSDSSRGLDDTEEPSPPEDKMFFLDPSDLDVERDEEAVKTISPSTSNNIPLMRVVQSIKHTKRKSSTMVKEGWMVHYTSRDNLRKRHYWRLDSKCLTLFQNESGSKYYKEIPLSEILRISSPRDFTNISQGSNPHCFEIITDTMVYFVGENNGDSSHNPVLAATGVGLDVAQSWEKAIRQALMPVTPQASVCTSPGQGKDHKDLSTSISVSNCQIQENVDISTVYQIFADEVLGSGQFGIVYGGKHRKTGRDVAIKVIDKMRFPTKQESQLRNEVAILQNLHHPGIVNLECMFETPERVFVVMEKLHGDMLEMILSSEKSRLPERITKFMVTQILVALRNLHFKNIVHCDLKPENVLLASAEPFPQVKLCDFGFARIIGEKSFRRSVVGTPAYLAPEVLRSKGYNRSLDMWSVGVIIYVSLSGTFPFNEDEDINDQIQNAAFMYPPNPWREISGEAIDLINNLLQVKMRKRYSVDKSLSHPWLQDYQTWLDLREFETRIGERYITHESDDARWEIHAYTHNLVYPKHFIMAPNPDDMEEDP
Conditions: at 0.1 µM.

The target of assay [3] is T2, Serine/threonine-protein kinase D3 (Homo sapiens). Conditions: at 1 µM.
The target of assay [4] is T3, cGMP-dependent protein kinase 1 (Homo sapiens) (UniProt Q13976).
T3 sequence (whole entry): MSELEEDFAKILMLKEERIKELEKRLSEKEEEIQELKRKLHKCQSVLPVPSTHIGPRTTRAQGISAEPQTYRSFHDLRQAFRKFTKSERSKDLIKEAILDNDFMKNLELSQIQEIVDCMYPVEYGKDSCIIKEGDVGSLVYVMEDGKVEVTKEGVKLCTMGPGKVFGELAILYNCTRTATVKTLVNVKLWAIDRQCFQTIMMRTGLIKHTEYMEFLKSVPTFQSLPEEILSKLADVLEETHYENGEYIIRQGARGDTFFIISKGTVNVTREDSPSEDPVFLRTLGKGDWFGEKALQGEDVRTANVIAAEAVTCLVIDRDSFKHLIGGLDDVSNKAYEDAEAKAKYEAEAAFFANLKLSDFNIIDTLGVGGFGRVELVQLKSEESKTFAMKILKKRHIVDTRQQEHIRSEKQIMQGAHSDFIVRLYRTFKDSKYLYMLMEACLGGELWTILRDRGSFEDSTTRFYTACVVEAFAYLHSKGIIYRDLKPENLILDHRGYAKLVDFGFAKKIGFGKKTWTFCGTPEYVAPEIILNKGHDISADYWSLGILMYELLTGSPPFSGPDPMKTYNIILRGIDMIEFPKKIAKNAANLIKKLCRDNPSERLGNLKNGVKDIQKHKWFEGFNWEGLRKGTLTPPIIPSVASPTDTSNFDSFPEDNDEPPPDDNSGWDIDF
Conditions: at 0.1 µM.

For assay [5], the target named is T3, cGMP-dependent protein kinase 1 (Homo sapiens). Conditions: at 1 µM.
Assay [6] has as its target T4, cGMP-dependent protein kinase 2 (Homo sapiens) (UniProt Q13237).
T4 sequence (whole entry): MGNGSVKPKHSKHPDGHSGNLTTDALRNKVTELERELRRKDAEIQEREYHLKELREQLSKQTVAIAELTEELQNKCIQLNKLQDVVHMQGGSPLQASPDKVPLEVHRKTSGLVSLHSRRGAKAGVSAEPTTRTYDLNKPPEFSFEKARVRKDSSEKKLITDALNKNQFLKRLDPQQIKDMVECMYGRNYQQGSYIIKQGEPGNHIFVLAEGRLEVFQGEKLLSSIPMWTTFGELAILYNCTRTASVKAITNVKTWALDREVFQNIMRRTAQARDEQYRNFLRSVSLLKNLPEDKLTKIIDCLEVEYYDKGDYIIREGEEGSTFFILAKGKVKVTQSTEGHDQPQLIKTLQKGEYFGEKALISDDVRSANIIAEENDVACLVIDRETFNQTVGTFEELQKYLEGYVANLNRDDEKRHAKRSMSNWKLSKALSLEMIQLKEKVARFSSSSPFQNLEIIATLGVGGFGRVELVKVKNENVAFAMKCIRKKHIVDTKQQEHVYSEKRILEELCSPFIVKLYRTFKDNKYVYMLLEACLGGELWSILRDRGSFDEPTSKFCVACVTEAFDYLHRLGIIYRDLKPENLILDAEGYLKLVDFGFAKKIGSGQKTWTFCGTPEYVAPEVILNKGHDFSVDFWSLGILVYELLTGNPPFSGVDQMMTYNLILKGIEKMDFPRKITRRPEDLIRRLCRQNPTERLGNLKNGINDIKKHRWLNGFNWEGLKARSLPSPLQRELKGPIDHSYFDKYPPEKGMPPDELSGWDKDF
Conditions: at 0.1 µM.

In assay [7] the target is T4, cGMP-dependent protein kinase 2 (Homo sapiens). Conditions: at 1 µM.
Assay [8] has as its target T5, cAMP-dependent protein kinase catalytic subunit PRKX (Homo sapiens) (UniProt P51817).
T5 sequence (whole entry): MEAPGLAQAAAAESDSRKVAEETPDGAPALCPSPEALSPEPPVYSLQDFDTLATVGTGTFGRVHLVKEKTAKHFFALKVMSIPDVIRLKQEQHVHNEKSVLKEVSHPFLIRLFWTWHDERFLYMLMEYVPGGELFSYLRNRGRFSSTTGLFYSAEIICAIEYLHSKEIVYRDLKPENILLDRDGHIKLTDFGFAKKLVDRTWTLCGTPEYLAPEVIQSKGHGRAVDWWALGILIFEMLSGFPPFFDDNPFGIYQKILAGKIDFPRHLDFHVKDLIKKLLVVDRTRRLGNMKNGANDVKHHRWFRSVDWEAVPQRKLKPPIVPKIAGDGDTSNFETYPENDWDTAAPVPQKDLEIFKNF
Conditions: at 0.1 µM.

In assay [9] the target is T5, cAMP-dependent protein kinase catalytic subunit PRKX (Homo sapiens). Conditions: at 1 µM.
For assay [10], the target named is Rho-associated protein kinase 1 (Homo sapiens) (UniProt Q13464). Conditions: at 0.1 µM.
Rho-associated protein kinase 1 (Homo sapiens), sequence (Q13464 2-1354 limits assumed): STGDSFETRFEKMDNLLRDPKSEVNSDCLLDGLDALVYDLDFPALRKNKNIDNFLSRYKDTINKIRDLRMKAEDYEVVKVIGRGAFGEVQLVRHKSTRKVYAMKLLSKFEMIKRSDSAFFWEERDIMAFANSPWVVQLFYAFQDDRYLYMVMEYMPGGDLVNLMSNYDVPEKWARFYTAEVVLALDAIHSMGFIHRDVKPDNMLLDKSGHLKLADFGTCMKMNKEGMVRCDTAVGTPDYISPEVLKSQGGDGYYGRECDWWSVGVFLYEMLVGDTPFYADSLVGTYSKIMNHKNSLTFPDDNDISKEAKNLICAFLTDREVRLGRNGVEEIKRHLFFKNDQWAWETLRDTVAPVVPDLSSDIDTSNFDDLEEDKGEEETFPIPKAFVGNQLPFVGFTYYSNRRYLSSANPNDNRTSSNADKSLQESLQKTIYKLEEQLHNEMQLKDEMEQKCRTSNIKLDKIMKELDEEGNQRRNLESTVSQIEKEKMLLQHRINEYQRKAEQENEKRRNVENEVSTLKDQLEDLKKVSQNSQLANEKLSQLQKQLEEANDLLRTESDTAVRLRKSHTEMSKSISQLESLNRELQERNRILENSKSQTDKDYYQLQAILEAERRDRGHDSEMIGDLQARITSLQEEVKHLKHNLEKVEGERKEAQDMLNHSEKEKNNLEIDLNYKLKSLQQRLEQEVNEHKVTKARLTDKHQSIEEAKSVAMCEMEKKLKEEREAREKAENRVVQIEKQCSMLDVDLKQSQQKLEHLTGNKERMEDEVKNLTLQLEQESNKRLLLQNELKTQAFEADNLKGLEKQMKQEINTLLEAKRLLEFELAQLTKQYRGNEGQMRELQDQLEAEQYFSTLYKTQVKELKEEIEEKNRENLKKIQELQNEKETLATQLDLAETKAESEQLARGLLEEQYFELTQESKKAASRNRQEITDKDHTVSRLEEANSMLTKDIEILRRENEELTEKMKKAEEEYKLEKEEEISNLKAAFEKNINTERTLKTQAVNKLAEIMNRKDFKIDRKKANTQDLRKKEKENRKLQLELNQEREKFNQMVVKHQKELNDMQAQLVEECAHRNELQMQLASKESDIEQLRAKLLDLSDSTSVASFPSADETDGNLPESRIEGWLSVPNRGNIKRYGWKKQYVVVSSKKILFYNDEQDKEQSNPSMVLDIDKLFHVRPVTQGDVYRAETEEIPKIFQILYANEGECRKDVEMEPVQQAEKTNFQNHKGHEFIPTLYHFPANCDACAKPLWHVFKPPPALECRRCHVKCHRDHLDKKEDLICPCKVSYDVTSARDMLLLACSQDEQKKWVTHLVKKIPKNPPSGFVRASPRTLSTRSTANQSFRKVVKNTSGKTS
The target is the same in assay [11]. Conditions: at 1 µM.
Assay [12] addresses Rho-associated protein kinase 2 (Homo sapiens) (UniProt O75116). Conditions: at 0.1 µM.
Assay [13] shares this target. Conditions: at 1 µM.
In assay [14] the target is Ribosomal protein S6 kinase alpha-1 (Homo sapiens) (UniProt Q15418). Conditions: at 0.1 µM.
Assay [15] shares this target. Conditions: at 1 µM.
For assay [16], the target named is Ribosomal protein S6 kinase alpha-3 (Homo sapiens) (UniProt P51812). Conditions: at 0.1 µM.
Ribosomal protein S6 kinase alpha-3 (Homo sapiens), sequence (P51812 whole entry): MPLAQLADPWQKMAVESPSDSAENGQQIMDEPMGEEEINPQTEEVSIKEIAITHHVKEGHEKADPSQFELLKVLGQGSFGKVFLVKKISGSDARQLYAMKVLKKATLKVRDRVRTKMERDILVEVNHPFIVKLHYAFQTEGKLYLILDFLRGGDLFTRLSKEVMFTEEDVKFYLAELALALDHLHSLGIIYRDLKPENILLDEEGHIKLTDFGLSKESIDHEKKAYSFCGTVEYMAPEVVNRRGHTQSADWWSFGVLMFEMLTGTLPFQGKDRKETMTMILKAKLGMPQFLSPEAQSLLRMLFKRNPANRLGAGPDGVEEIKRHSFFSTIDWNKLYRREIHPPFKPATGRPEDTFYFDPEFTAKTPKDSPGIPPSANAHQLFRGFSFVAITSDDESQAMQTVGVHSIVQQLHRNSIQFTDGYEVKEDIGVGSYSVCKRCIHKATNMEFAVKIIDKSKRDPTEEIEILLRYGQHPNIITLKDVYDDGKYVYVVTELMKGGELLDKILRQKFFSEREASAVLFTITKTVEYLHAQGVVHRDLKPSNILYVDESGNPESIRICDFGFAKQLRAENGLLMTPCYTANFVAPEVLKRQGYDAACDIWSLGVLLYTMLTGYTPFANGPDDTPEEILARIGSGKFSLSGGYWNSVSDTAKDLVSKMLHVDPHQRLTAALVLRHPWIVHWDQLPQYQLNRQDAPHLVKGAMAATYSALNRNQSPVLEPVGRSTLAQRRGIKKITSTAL
The target is the same in assay [17]. Conditions: at 1 µM.
Assay [18] addresses Ribosomal protein S6 kinase alpha-2 (Homo sapiens) (UniProt Q15349). Conditions: at 0.1 µM.
Assay [19] has the same target. Conditions: at 1 µM.
Assay [20] concerns the target Ribosomal protein S6 kinase alpha-6 (Homo sapiens) (UniProt Q9UK32). Conditions: at 0.1 µM.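 Further: reported value is the mean inhibition of RSK4, from the GSK PKIS kinase inhibitor screen.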

Rho-associated protein kinase 2 (Homo sapiens), sequence (O75116 whole entry, looked up): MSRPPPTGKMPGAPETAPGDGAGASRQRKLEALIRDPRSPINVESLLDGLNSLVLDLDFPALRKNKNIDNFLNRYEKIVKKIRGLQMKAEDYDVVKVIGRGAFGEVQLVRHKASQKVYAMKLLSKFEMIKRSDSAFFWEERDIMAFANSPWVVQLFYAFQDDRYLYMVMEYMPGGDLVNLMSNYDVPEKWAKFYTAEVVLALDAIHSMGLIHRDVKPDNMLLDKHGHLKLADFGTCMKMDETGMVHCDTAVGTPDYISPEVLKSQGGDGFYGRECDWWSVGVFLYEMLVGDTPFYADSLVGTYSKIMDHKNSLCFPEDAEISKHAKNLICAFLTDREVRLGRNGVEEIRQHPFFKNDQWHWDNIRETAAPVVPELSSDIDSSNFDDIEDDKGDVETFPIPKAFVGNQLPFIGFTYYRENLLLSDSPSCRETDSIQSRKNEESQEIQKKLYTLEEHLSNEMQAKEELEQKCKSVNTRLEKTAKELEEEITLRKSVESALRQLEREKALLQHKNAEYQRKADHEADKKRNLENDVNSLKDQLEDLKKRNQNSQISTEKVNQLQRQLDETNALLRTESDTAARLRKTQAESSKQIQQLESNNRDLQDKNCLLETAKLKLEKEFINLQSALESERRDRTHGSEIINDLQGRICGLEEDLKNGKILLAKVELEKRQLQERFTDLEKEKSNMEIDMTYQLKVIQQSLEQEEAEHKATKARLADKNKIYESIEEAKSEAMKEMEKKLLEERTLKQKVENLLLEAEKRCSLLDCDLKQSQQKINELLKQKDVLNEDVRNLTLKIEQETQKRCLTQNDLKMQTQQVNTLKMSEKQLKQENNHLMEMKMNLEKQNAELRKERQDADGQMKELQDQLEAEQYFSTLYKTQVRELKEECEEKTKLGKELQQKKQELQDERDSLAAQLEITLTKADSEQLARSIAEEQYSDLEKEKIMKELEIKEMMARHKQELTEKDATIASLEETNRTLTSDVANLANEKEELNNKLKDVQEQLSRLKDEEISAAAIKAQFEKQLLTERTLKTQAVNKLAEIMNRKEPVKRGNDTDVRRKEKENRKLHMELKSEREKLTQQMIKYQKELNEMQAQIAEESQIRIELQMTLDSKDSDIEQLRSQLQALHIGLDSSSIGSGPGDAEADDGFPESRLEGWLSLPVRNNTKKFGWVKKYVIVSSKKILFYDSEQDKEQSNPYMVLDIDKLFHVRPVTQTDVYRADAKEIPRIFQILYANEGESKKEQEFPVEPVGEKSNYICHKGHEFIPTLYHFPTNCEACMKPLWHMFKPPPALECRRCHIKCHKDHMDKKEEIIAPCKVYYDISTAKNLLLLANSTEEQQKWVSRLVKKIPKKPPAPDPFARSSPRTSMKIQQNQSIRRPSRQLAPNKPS
Ribosomal protein S6 kinase alpha-6 (Homo sapiens), sequence (Q9UK32 whole entry): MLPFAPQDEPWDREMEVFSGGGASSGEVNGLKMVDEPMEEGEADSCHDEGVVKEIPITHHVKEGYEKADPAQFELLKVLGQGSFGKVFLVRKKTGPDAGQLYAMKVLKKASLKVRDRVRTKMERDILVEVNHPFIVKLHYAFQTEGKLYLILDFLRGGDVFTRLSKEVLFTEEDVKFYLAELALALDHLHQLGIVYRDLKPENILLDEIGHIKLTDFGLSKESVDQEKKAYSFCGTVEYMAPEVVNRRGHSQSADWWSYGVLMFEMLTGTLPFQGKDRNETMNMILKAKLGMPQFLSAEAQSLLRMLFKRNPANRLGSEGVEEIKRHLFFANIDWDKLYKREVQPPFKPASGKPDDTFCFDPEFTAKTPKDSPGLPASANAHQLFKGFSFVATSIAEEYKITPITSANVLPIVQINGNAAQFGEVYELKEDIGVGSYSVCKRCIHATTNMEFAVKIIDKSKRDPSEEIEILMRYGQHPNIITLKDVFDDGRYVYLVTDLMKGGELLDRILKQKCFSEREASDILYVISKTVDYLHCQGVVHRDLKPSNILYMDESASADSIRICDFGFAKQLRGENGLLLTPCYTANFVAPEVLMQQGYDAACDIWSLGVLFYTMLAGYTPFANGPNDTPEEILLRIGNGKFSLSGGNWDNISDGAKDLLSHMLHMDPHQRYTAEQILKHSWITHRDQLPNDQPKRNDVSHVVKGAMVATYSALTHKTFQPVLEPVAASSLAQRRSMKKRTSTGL
Ribosomal protein S6 kinase alpha-2 (Homo sapiens), sequence (Q15349 whole entry): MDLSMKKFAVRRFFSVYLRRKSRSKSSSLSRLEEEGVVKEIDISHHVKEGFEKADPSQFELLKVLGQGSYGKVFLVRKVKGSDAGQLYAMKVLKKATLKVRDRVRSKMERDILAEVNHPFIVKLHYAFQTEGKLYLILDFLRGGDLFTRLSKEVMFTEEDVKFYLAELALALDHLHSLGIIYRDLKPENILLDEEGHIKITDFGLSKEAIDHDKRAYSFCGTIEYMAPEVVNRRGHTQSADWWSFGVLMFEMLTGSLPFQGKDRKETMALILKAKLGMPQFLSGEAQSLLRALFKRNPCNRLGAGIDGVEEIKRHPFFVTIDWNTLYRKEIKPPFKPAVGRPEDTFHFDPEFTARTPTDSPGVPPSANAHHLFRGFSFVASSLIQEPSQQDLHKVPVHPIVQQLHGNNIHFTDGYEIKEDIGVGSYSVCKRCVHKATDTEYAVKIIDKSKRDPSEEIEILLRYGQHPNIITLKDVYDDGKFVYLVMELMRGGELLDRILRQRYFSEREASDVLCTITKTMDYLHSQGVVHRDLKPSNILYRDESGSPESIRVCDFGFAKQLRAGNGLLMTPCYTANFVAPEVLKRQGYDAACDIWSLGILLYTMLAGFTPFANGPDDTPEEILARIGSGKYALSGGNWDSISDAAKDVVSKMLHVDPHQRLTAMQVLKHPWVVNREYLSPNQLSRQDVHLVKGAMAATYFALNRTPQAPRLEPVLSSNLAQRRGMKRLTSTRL

Regarding `CS(=O)(=O)Nc1cccc(-c2ccc3c(NC(=O)C4CC4)n[nH]c3c2)c1`, the inhibition in [1] is 3.59%; in assay [2], 1.24%; in assay [3] it was 2.48%; in [4], -0.41%; in [5] it was 1.73%; in [6] it was 1.34%. For the same compound, the inhibition is 2.16% in [7]; 0.39% in assay [8]; -0.61% in [9]; 0.24% in assay [10]; 0.09% in [11]; 0.82% in [12]. The inhibition in assay [13] is -0.9%; in assay [14] it was -0.15%; in assay [15], -0.83%; in [16], 1.31%; in [17], 1.41%; in assay [18], 1.1%. For the same compound, the inhibition in assay [19] is 2.19%; in assay [20] it was 1.24%.
With `Nc1nccc(-c2c(-c3ccc(F)cc3)ncn2CCCN2CCOCC2)n1`, the inhibition in [1] amounted to 4.5%; in assay [2] it was 4.8%; in [3], 4.86%; in [4], 4.04%; in assay [5] it was 4.99%; in [6], 2.72%. In addition, the inhibition in assay [7] came to 3.95%; in assay [8], 2.51%; in [9] it was 5.13%; in assay [10], 2.49%; in [11], 3.31%; in assay [12], 4.99%. The inhibition in [13] amounted to 5.24%; in assay [14], 2.16%; in [15], 4.6%; in [16], 1.92%; in assay [17] it was 2.6%; in assay [18] it was 3.04%. For the same compound, the inhibition amounted to 2.27% in assay [19] and 2.26% in [20].
Regarding `[O-][S+]1CCN(Cc2ccc(-c3ccc4ncnc(Nc5ccc(OCc6ccccc6)c(Cl)c5)c4c3)o2)CC1`, the inhibition was found to be 1.77% in assay [1]; 1.61% in assay [2]; 2.2% in assay [3]; 1.79% in [4]; 0.53% in assay [5]; 0.97% in assay [6]. The inhibition worked out at 2.95% in [7]; 1.3% in assay [8]; 1.17% in [9]; 0.9% in [10]; 1.73% in [11]; 0.05% in assay [12]. For the same compound, the inhibition was 0.91% in assay [13]; -1.27% in [14]; 0.75% in assay [15]; -1.03% in assay [16]; 0.82% in [17]; -1.2% in [18]. The inhibition in assay [19] is 0.54%; in [20], -1.76%.
